Results filed as inconclusive are left out. The source made the active and inactive calls. Unless noted, the call rests on the fitted dose curve; in most records, active means well fitted inhibition curve with a large enough effect; inconclusive means small, poorly fitted or top-dose-only effect; inactive means no such curve, though single readings can be large or run the other way.
Columns and labels:
[1] = qHTS profiling of the MIPE4 collection as inhibitors of Plasmodium falciparum (3D7) proliferation (AID 743344; call rule not given here;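 further: scaled between DMSO vehicle wells and 0.29 µM artemisinin as full inhibition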); conditions: P. falciparum 3D7 in erythrocytes, SYBR Green DNA fluorescence, 72 h; at 28.5 µM unless noted
Method in brief: (§1)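 Parasite DNA was quantified by SYBR Green I fluorescence (ex 485, em 535 nm) after overnight lysis in saponin/Triton buffer at room temperature. Cultures at 0.3% parasitemia and 2.5% hematocrit were first exposed to compound for 72 h at 37 C; signals were normalised to artemisinin (0.29 uM) and vehicle wells.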

[2] = qHTS profiling of the MIPE4 collection as inhibitors of Plasmodium falciparum (DD2) proliferation (AID 743345; call rule not given here); conditions: P. falciparum Dd2 in erythrocytes, SYBR Green DNA, 72 h; at 28.5 µM unless noted
Method in brief: as §1

[3] = qHTS profiling of the MIPE4 collection as inhibitors of Plasmodium falciparum (DD2) proliferation (Rep 2) (AID 743346; call rule not given here); conditions: P. falciparum Dd2 in erythrocytes, SYBR Green DNA, 72 h; at 28.5 µM unless noted
Method in brief: as §1

[4] = qHTS profiling of the MIPE4 collection as inhibitors of Plasmodium falciparum (HB3) proliferation (AID 743347; call rule not given here;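 further: plate controls were DMSO vehicle wells for no effect and artemisinin wells for full effect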); conditions: P. falciparum HB3 in erythrocytes, SYBR Green DNA, 72 h; at 28.5 µM unless noted
Method in brief: as §1

[5] = High-throughput drug toxicity screening in the BPDCN cell line Gen2.2 (AID 1224824; call rule not given here;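 further: cells exposed to compounds for 48 h before reading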); conditions: Gen2.2 BPDCN cells; at 45.8 µM (top of the series) unless noted
Method in brief: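 CellTiter-Glo luminescence read after 48 h compound exposure at 37 C defines viability; percent activity set with DMSO as 100% and bortezomib (9.2 uM final) as 0%. 500 exponentially growing cells per well, RPMI plus 10% FBS.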

[6] = High-throughput drug toxicity screening in the BPDCN cell line Cal-1 (AID 1224825; call rule not given here); conditions: Cal-1 BPDCN cell viability, qHTS; at 45.8 µM (top of the series) unless noted
Method in brief: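 CellTiter-Glo luminescence after 48 h compound exposure; percent activity scaled with DMSO as 100% and bortezomib (9.2 uM final) as 0%. Cal-1 cells seeded at 500/well in RPMI, 10% FBS, no phenol red.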

[7] = qHTS assay for measurement of the activity of small molecule inhibitors on Zika virus induced Caspase-3 activity in human iPSC derived neural progenitor cells (hNPCs) (AID 1224857); further: % of control where 0% means no effect; nearly all actives have a fitted effect of over 65% in size
Method in brief: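 Caspase-3/7 induction by a 6-hour ZIKV infection was quantified with a luminescent Caspase-Glo 3/7 reagent incubated 30 minutes at room temperature. Compounds were preincubated with hNPCs for 1 hour; inhibition was calculated against uninfected and infected control wells.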

[8] = qHTS assay for measurement of the activity of small molecule inhibitors on Zika virus induced Caspase-3 activity in human astrocytoma cells (AID 1224859);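 further: plate controls were ZIKV-infected untreated cells for no effect and uninfected cells for full effect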
Method in brief: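 In SNB-19 cells plated at 250 cells/well and grown 16-20 h, compounds were applied 1 h before ZIKV (2 FFU/cell). Six hours later caspase-3/7 luminescence was recorded.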

[9] = qHTS Screen of the MIPE 4.0 Collection Against Ewings Sarcoma (RDES) (AID 1259252); further: nearly all actives have a fitted effect of over 35% in size; further: potency means the concentration at half of the fitted maximal effect
Method in brief: (§2)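 Log-phase cells in RPMI with 5% FBS attached for 4 h, then received compounds as a titration for 48 h at 37C, 5% CO2. Viability was read by CellTiter-Glo luminescence and normalized to DMSO and no-cell wells.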

[10] = qHTS Screen of the MIPE 4.0 Collection Against Ewings Sarcoma (TC71) (AID 1259253); further: nearly all actives have a fitted effect of over 40% in size; further: potency means the concentration at half of the fitted maximal effect
Method in brief: as §2

[11] = qHTS Screen of the MIPE 4.0 Collection Against Ewings Sarcoma (EW8) (AID 1259255); further: nearly all actives have a fitted effect of over 35% in size; further: potency means the concentration at half of the fitted maximal effect;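 on viability: 100% = DMSO-treated cells and 0% = medium-only wells without cells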
Method in brief: as §2

[12] = qHTS Screen of the MIPE 4.0 Collection Against Ewings Sarcoma (TC32) (AID 1259256); further: nearly all actives have a fitted effect of over 45% in size; further: potency means the concentration at half of the fitted maximal effect
Method in brief: as §2

| Compound | parasite growth, % of DMSO control [1] [%] | parasite growth remaining, % of DMSO control (lower = more inhibition) [2] [%] | parasite growth, % of control (lower = inhibition) [3] [%] | growth, % of control [4] [%] | cell viability, % of control (lower = more cytotoxic) [5] [%] | viability (% of control) [6] [%] | Potency [7] | Potency [8] | Potency [9] | Potency [10] | Potency [11] | Potency [12] |
| --- | --- | --- | --- | --- | --- | --- | --- | --- | --- | --- | --- | --- |
| OCCN1C[C@H](O)[C@@H](O)[C@H](O)[C@@H]1CO | 96.1 | 131 | 85.5 | 97.8 | 122 | 103 | inactive | inactive | inactive | inactive | inactive | inactive |
| CCC(C(=O)O)C1CCC(C)C(C(C)C(O)C(C)C(=O)C(CC)C2OC3(C=CC(O)[C@@]4(CC[C@](C)(C5CC[C@@](O)(CC)C(C)O5)O4)O3)C(C)CC2C)O1 (stereo partly drawn) | 9.07 | 6.02 | 7.13 | 16.9 | 16 | 12.3 | inactive | inactive | 1.18 µM (active) | 1.48 µM (active) | 0.833 µM (active) | 2.64 µM (active) |
| O=C1NC(O)CCN1[C@@H]1O[C@H](CO)[C@H](O)[C@H]1O (stereo partly drawn) | 98.9 | 97.8 | 109 | 59.2 | 105 | 115 | inactive | inactive | inactive | inactive | inactive | inactive |
| COC1=C(OC)C(=O)C(CC=C(C)CCC=C(C)CCC=C(C)CCC=C(C)CCC=C(C)CCC=C(C)CCC=C(C)CCC=C(C)CCC=C(C)CCC=C(C)C)=C(C)C1=O | 94.3 | 46.1 | 131 | 97.8 | 125 | 111 | inactive | inactive | inactive | inactive | inactive | inactive |
| CC(O)(C#Cc1ccc2c(c1)N(c1nc(N)ncc1Cl)CC2)c1nccs1 (stereo not drawn) | 11.7 | 33.4 | 22.8 | 5.79 | 279 | 37.2 | inactive | inactive | 16.6 µM (active) | 20.9 µM (active) | 20.9 µM (active) | 20.9 µM (active) |
| CCCNC(=O)[C@H]1O[C@H]1C(=O)N[C@H](C(=O)N1CCC[C@@H]1C(=O)OC)C(C)CC (stereo partly drawn) | 88 | 94.3 | 52.3 | 102 | 18.6 | 8.18 | inactive | inactive | 3.32 µM (active) | 6.62 µM (active) | 11.8 µM (active) | 5.26 µM (active) |
| CCN(C(=O)c1c(O)c2c(Cl)cccc2n(C)c1=O)c1ccccc1 | 94.2 | 108 | 78.3 | 102 | 112 | 20.2 | inactive | inactive | inactive | inactive | inactive | inactive |
| COc1cc(C)c(C=CC(C)=CC=CC(C)=CC(=O)O)c(C)c1C | 85.8 | 115 | 85.9 | 83.1 | 336 | 94.9 | inactive | inactive | inactive | inactive | inactive | inactive |
| CC(=O)OCC(=O)[C@@]12N=C(C)O[C@H]1C[C@H]1[C@@H]3CCC4=CC(=O)C=C[C@]4(C)[C@@H]3[C@@H](O)C[C@@]12C | 89.5 | 90 | 68.3 | 84 | 94.7 | 57.7 | inactive | inactive | inactive | inactive | inactive | inactive |
| Cc1ccc(-n2[nH]c(C)c(N=Nc3cccc(-c4cccc(C(=O)O)c4)c3O)c2=O)cc1C | 57 | 92.5 | 72.1 | 72.9 | 180 | 28.2 | inactive | inactive | 18.7 µM (active) | 11.8 µM (active) | 18.7 µM (active) | 6.62 µM (active) |
| CC(C)NC[C@@H](C(=O)N1CCN(c2ncnc3c2[C@H](C)C[C@H]3O)CC1)c1ccc(Cl)cc1 | 5.13 | 64.9 | 5.81 | 2.94 | 1.71 | 1.88 | inactive | inactive | 4.69 µM (active) | 11.8 µM (active) | 1.66 µM (active) | 2.64 µM (active) |
| COc1cc([C@@H]2c3cc4c(cc3[C@@H](O[C@@H]3O[C@@H]5CO[C@@H](c6cccs6)O[C@@H]5[C@H](O)[C@@H]3O)[C@H]3COC(=O)[C@H]23)OCO4)cc(OC)c1O | 5.39 | 8.04 | 9.32 | 5.8 | 27.7 | 5.23 | inactive | inactive | 0.264 µM (active) | 0.148 µM (active) | 0.0296 µM (active) | inactive |
| Nc1nc(N)c2nc(-c3cccc(O)c3)c(-c3cccc(O)c3)nc2n1 | 15.5 | 10.5 | 26.2 | 11 | 15.8 | 5.3 | inactive | inactive | 23.5 µM (active) | 20.9 µM (active) | 23.5 µM (active) | 20.9 µM (active) |
| COc1cc(CCc2cc(NC(=O)c3ccc(N4C[C@@H](C)N[C@@H](C)C4)cc3)n[nH]2)cc(OC)c1 | 50.5 | 66.7 | 43.7 | 10.3 | 14 | 4.08 | inactive | inactive | 18.7 µM (active) | 16.6 µM (active) | 16.6 µM (active) | 13.2 µM (active) |

Source: PubChem BioAssay (NCATS)
